Most compounds without a hit are left out; they make up all but 3.6% or so of the library.
D1 ag = human D1 receptor agonism | 360,000 tested, 1% active | P21728 | HEK293 T-REx D1 cells, calcium flux, agonist mode | activation, % at 2 µM
Target sequence (P21728 whole entry, looked up): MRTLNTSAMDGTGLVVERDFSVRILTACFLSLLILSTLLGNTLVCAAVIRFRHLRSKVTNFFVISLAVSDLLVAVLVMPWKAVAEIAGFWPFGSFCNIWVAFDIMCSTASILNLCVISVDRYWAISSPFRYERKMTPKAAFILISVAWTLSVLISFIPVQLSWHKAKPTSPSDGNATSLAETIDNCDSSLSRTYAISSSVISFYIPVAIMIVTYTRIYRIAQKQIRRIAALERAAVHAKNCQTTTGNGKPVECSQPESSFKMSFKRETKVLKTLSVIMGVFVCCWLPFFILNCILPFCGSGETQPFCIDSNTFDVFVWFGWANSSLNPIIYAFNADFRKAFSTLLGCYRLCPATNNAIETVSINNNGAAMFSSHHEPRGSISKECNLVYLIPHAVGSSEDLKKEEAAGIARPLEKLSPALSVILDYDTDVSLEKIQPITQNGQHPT
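Agonism was scored from calcium flux recorded over 180 s (1 read/s) after pintool compound addition, following a 10-cycle baseline. Cells were inducible force-coupled HEK293 TREx D1, plated overnight at 30 C and loaded with no-wash calcium dye.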
TRHR ag = TRH receptor (human) agonism | 360,000 tested, 0.18% active | activation, % at 2 µM | P34981 | AID 493084 | TRHR cells, calcium flux fluo-8, FDSS agonist mode
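Agonist-mode FDSS calcium read (Ex 480/Em 530, 1 s cycles) in 1536-well TRHR cells with fluo-8 dye, after 10-cycle baseline and 23 nL compound addition; TRH at EC20 (10 nM final) added afterwards for the enhancer phase.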
D1 antag = blocks dopamine activation of the human D1 receptor; P21728; activity change, negative = inhibition, % at 10 µM; 360,000 tested, 3.2% active; HEK293 TREx D1 cells, calcium flux, dopamine EC80; hits give low values; in the data active = activity change below about -30%
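Calcium flux readout: force-coupled, inducible Hek293 Trex D1 line, cells induced overnight at 30 C with tetracycline, dye-loaded 30–90 min at RT. Antagonism scored against EC80 dopamine challenge given 180 s after compound.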
D1 potentiator = enhances dopamine response at the human D1 receptor | potentiation, % at 10 µM | P21728 | HEK293 TREx D1 cells, calcium flux, dopamine EC20 potentiation | 360,000 tested, 0.036% active; in the data active = potentiation above about 30%
TRHR PAM = allosteric enhancers of human TRH receptor | enhancement, % at 2 µM | P34981 | 360,000 tested, 0.66% active | TRHR cells, fluo-8 calcium fluorescence, EC20 TRH enhancement; in the data active = enhancement above about 30%
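Enhancer read-out: after compound pinning and an initial kinetic agonist-mode read, an EC20 of TRH (10 nM final) was injected and fluo-8 calcium signal (Ex 480/Em 530) followed at 1 s/cycle for 100 cycles in TRHR-expressing cells.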
LDHA block = inhibitors of human lactate dehydrogenase A; P00338; purified LDHA, NADH/diaphorase-resazurin fluorescence; hits give low values; activity change, % (values are at about 110 or 230 µM); 480,000 tested, 0.15% active; AID 1347041; in the data active = activity change below about -30%
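Resorufin fluorescence (ex540/em590), read at 0 and 20 min after diaphorase/resazurin addition, reports the NADH left after a 5 min room-temperature reaction of 2 nM human LDH5 with 0.06 mM NADH and 0.2 mM pyruvate.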
Numbers stand for hits; - = inactive; . = no result shown; ! = a repeat was not active. Rule as the data show it, unless noted: active = activation above about 30%; inactive = the rest.

SMILES	D1 ag	TRHR ag	D1 antag	D1 potentiator	TRHR PAM	LDHA block
COCCNc1c(-c2ccc(O)cc2)nc2ccc(Cl)cn12	-	-	-41.0	-	-	-
CCCc1cc(C(=O)Nc2cccc([N+](=O)[O-])c2)cs1	-	-	-32	-	-	-
COc1ccc(NC(=O)CCCn2c(=O)c3sccc3n(Cc3ccccc3)c2=O)cc1	-	-	-34	-	-	-
CCc1c(C)sc(NC(=O)CN2CCN(C(=O)c3ccco3)CC2)c1C(=O)OC	59	-	-	-	-	-
CCC(NC(=O)Cc1c(C)c2ccc(OC)c(C)c2oc1=O)C(=O)NC(Cc1ccc(Cl)cc1)C(=O)O (stereo not given)	-	-	-	-	-	-
O=C(NNC(=S)Nc1ccc(F)cc1)C(c1ccccc1)c1ccccc1	.	.	.	.	.	-
CCN1C(=O)[C@H]2[C@@H](c3ccc(-c4cc(C(C)=O)cs4)cc3)N3CCCC[C@@]3(C(=O)OC)[C@H]2C1=O	-	-	-	-	-	-
COc1ccc(Cn2c(O)c(C=Nc3ccc(OC)cc3)c3ccccc3c2=O)cc1	-	-	-	-	-	-
CC(=O)NS(=O)(=O)c1ccc(NC(=O)C2c3ccccc3Oc3ccccc32)cc1	-	-	-	-	33.4	-
O=C(c1ccc(CS(=O)c2ccccc2Cl)o1)N1CCN(c2cccc(Cl)c2)CC1 (stereo not given)	-	-	-	-	-	-
COc1cc2c(cc1OC)CN(C(=O)c1ccc(S(=O)(=O)N3CCCC3)cc1)CC2	-	-	-	-	-	-
Cn1ncc(Cl)c1C(=O)Nc1ccc2c(c1)CCC2	-	-	-	-	-	-
O=C(NCC(O)c1ccccc1)c1ccc(CNS(=O)(=O)c2ccccc2)cc1 (stereo not given)	.	.	.	.	.	-
COc1cccc(NC(=O)Nc2nc(SC(C)(C)C)ns2)c1	-	-	-40	-	-	-
O=C(NCCCOC1CCCCC1)c1cc(=O)[nH]c2ccccc12	.	.	.	.	.	-
CCOC(=O)NC(=O)c1cn(Nc2ncc(C(F)(F)F)cc2Cl)c(=O)[nH]c1=O	-	-	-	-	-	-
Cc1c(-c2ccccc2)oc2c(C(=O)NCCCN3CCCCC3)cccc2c1=O	.	.	.	.	.	-
Cc1cc(C)n(-c2ccc(C(=O)OCC(=O)NC(c3ccccc3)c3ccccc3)cc2)n1	31	-	-	-	-	-
CC(=O)Nc1ccc(NC(=O)CSc2nnc(NC(=O)Cc3ccc(F)cc3)s2)cc1	-	-	-53	-	-	-
CCOc1cc(/C=C2\SC(=S)N(C(C(=O)O)c3ccccc3)C2=O)ccc1O (stereo not given)	171.7	-	-	-	-	-
Cc1cc(N2CCCCCC2)n2nc(-c3ccccc3)nc2n1	.	.	.	.	.	-
COc1ccc(CNC(=O)C2CCN(S(=O)(=O)c3ccc4c(ccn4C)c3)CC2)cc1	-	-	-35	-	-	-
CC(C)c1ccc(O)c(NC(=S)NC(=O)c2ccc3c(c2)OCO3)c1	-	-	-65.8	-	-	-
COc1ccc(C)cc1NCc1cc(=O)oc2cc(-c3ccccc3)c(O)cc12	-	-	-30	-	-	-
CCCOC(=O)c1ccc(NC(=O)c2ccc(Br)o2)cc1	-	-	-32	-	-	-
SMILES	D1 ag	TRHR ag	D1 antag	D1 potentiator	TRHR PAM	LDHA block
COc1cccc(NC(=S)NCCC(c2ccccc2)c2ccccc2)c1	-	-	-49.9	-	-	-
COc1ccc(-c2nc(NC(=O)c3[nH]c(C)c(C(C)=O)c3C)sc2C)cc1	-	-	-91	-	-	-
CCCCC(=O)Nc1sc2c(c1C#N)CCC(C(C)(C)C)C2 (stereo not given)	.	.	.	.	.	-
COc1ccc(CNc2ccccc2)cc1	.	.	.	.	.	-
CC(C)c1ccc(OC(=O)c2cccc(S(=O)(=O)N3CCN(C)CC3)c2)cc1	-	-	-	-	-	-
O=C(CN1C(=O)NC2(CCCC2)C1=O)Nc1cc(S(=O)(=O)N2CCOCC2)ccc1OCC(F)(F)F	-	-	-50	-	-	-
CCCCOc1ccc(/C(O)=C2/C(=O)C(=O)N(CCCOC)C2c2ccncc2)cc1C (stereo not given)	-	-	-37.7	-	-	-
COCCN(C(=O)COC(=O)C1=COCCO1)c1c(N)n(Cc2ccccc2)c(=O)[nH]c1=O	-	-	-61	-	-	-
O=C(NCc1cccs1)C1CCC(CNS(=O)(=O)c2cccc3nsnc23)CC1 (stereo not given)	-	-	-	-	-	-
NC(=S)NNc1ccnc2cc(Cl)ccc12	-	-	-	-	-	-
O=C1c2ccccc2C(=O)N1CCCCON1C(=O)c2ccccc2C1=O	-	-	-35.6	-	-	-
N/C(Cc1nc2ccccc2s1)=N\O	-	-	-	-	-	-
Cc1ccc2nc3c(cc2c1)c(NC(=O)C1CCCO1)nn3CC(C)C (stereo not given)	-	-	.	-	-	-
COc1ccc2cc(C(=O)NCc3ccccc3CN3CCCC3)ccc2c1	-	-	-64	-	-	-
O=C(COC(=O)CCc1nc2ccccc2c(=O)[nH]1)Nc1ccccc1Cl	-	-	-41	-	-	-
C=CCN(Cc1cccs1)C(=O)COC	.	.	.	.	.	-
Cc1nc(CCNC(=O)c2scnc2C)cs1	.	.	.	.	.	-
CCC1CCCCN1C(=O)CCn1ccnc1 (stereo not given)	-	-	-	-	32.5	-
CNC(=O)NC(=O)C(C)Sc1ccc(Br)cc1 (stereo not given)	.	.	.	.	.	-
COc1ccc(CNc2nc(-c3ccccc3)nn2C(=O)c2cccs2)cc1	37	-	-	-	-	-
COC(=O)Cc1c(C)c2ccc(OCC(=O)N3CCOCC3)cc2oc1=O	-	-	-32	-	-	-
COc1ccc(N2CCN(C(=O)Cn3cnc4nc5c(cc4c3=O)CCCC5)CC2)cc1	-	-	-31	-	-	-
COc1cc(/C=C(\CC(=O)O)c2nc3ccccc3s2)ccc1OCC(=O)Nc1ccccc1F	.	.	.	.	.	-35
CCC1CN(C(=O)N2CCC(C(=O)NCc3cccc(C)c3)CC2)c2ccccc2O1 (stereo not given)	-	-	-32	-	-	-
Nc1nc(N)c2cc([N+](=O)[O-])ccc2n1	.	.	.	.	.	-30
SMILES	D1 ag	TRHR ag	D1 antag	D1 potentiator	TRHR PAM	LDHA block
CCOC(=O)c1c(C)[nH]c(CCC(=O)NCCCN2CCN(c3ccc(F)cc3)CC2)c1C	-	-	-37	-	-	-
CCC(=O)N1c2ccc(S(=O)(=O)NCCc3ccc(C)cc3)cc2CC1C (stereo not given)	-	-	-	-	-	-
CCN(CCC(=O)OC)C(=O)CCCOc1cccc(C(C)=O)c1	.	.	.	.	.	-
COc1ccccc1C(CC(=O)c1ccccc1)C(=O)c1ccccc1 (stereo not given)	.	.	.	.	.	-
Nc1cccnc1Oc1ccc(F)cc1	-	-	-	-	-	-
O=S(=O)(NCC(c1ccco1)N1CCCCC1)c1ccccc1C(F)(F)F (stereo not given)	-	-	-42	-	-	-
COC(=O)c1ccc(CN2C(=O)c3ccccc3C2=O)cc1	-	-	-	-	-	-
Cc1cccc(Nc2c3c(nc4ncnn24)CCC3)c1	-	-	-30.0	-	-	-
O=C(c1[nH]c2ccccc2c1Cl)N(Cc1ccccc1)Cc1ccco1	.	.	.	.	.	-
Cc1ccc(C)c(NC(=O)CSc2nc3ccccc3nc2N2CCOCC2)c1	-	-	-45.6!	-	-	-
Cc1ccccc1NC(=O)c1cccc2c(=O)c3c([nH]c12)CCCC3	-	-	-	-	-	-
COc1ccc(OC)c(NC(=O)COc2coc(CN3CCCc4ccccc43)cc2=O)c1	-	-	-	-	-	-
CCn1nc(C)cc1C(=O)N1CCCC(N2CCN(c3cccc(Cl)c3)CC2)C1 (stereo not given)	-	-	-54	-	-	.
Cc1cc(C)n(-c2ccc(C(=O)OCC(=O)NC3CCS(=O)(=O)C3)cc2)n1 (stereo not given)	.	.	.	.	.	-30
